Assay results reported in the supplement of paper PMC13380429.

Columns and labels:
[1] = test system: Vero E6 infected with SARS-CoV-2; experiment: morphology score (similarity to uninfected cells); higher = more like uninfected cells; details: 24 h
[2] = test system: Vero E6 infected with SARS-CoV-2; experiment: SARS-CoV-2 infection rate relative to infected DMSO; higher = more infection, active = 60 or less; details: 24 h

C[n+]1c2cc(N)ccc2cc2ccc(N)cc21 [acriflavinium] (0.833333 µM)
morphology score [1]: 0.0932
SARS-CoV-2 infection rate [2]: 98.5% (inactive)

Cc1cc2c(F)c(Oc3ncnn4cc(OC[C@@H](C)OC(=O)[C@H](C)N)c(C)c34)ccc2[nH]1 [brivanib-alaninate] (10 µM)
morphology score [1]: 0.385
SARS-CoV-2 infection rate [2]: 106% (inactive)

Cc1cc(C)c(CNC(=O)c2cc(-c3ccc(N4CCN(C)CC4)nc3)cc3c2c(C)cn3C(C)C)c(=O)[nH]1 (10 µM)
morphology score [1]: 0.171
SARS-CoV-2 infection rate [2]: 98% (inactive)

COC[C@H](NC(=O)c1cnc(C)s1)C(=O)N[C@@H](COC)C(=O)N[C@@H](Cc1ccccc1)C(=O)[C@@]1(C)CO1 [oprozomib] (0.833333 µM)
morphology score [1]: -0.312
SARS-CoV-2 infection rate [2]: 108% (inactive)

Fc1ccc(-c2cncc(CN3CCN(c4cccc5c4OCCO5)CC3)c2)cc1 [adoprazine] (10 µM)
morphology score [1]: 0.131
SARS-CoV-2 infection rate [2]: 101% (inactive)

C[C@@H](O[C@H]1OCCN(Cc2nn(P(=O)(O)O)c(=O)[nH]2)[C@H]1c1ccc(F)cc1)c1cc(C(F)(F)F)cc(C(F)(F)F)c1 [fosaprepitant-dimeglumine] (10 µM)
morphology score [1]: 0.0215
SARS-CoV-2 infection rate [2]: 112% (inactive)

N[C@@H](C(=O)N[C@@H]1C(=O)N2C(C(=O)O)=C(Cl)CC[C@H]12)c1ccccc1 [loracarbef] (10 µM)
morphology score [1]: 0.167
SARS-CoV-2 infection rate [2]: 101% (inactive)

COc1cc(Nc2c(C#N)cnc3cc(OCCCN4CCN(C)CC4)c(OC)cc23)c(Cl)cc1Cl [bosutinib] (10 µM)
morphology score [1]: 0.00987
SARS-CoV-2 infection rate [2]: 96.5% (inactive)

O=c1cc(-c2cccc3c2Sc2ccccc2S3)oc(N2CCOCC2)c1 (10 µM)
morphology score [1]: 0.284
SARS-CoV-2 infection rate [2]: 83% (inactive)

Cc1ccc(-c2c(-c3nn(C)c4ncnc(N5CC[C@H](N6CCCCC6)C5)c34)cnn2C)cc1 (10 µM)
morphology score [1]: 0.14
SARS-CoV-2 infection rate [2]: 100% (inactive)

CN1CCC(=C2c3ccccc3Sc3ccccc32)CC1 [pimethixene] (10 µM)
morphology score [1]: 0.373
SARS-CoV-2 infection rate [2]: 85.5% (inactive)

Cc1c(N(C)C)c(=O)n(-c2ccccc2)n1C [amidopyrine] (10 µM)
morphology score [1]: -0.0419
SARS-CoV-2 infection rate [2]: 110% (inactive)

CNC(=O)c1ccc2c(c1)CCO[C@H]2CCN1CCN(c2ccc(C(N)=O)cc2)CC1 (10 µM)
morphology score [1]: 0.0173
SARS-CoV-2 infection rate [2]: 106% (inactive)

COCCOc1cnc2ccn([C@H](C)c3nnc4c(F)cc(-c5cnn(C)c5)cn34)c(=O)c2c1 (10 µM)
morphology score [1]: 0.0816
SARS-CoV-2 infection rate [2]: 105% (inactive)

COc1cc2nc(N3CCN(C(=O)COc4c(OC)cccc4C(C)C)CC3)nc(N)c2cc1OC (10 µM)
morphology score [1]: -0.065
SARS-CoV-2 infection rate [2]: 92.5% (inactive)

Cc1c[nH]c2ncnc(N3CCC(CN)(C(=O)Nc4cccc(OC(=O)N(C)C)c4)CC3)c12 (10 µM)
morphology score [1]: 0.156
SARS-CoV-2 infection rate [2]: 94% (inactive)

O=C(CCBr)N1CC[N+]2(CC1)CC[N+]1(CCN(C(=O)CCBr)CC1)CC2 [spirobromin] (10 µM)
morphology score [1]: -0.0585
SARS-CoV-2 infection rate [2]: 112% (inactive)

CCOC(=O)[C@@H](N)CCC(=O)N[C@@H](CSCc1ccccc1)C(=O)N[C@@H](C(=O)OCC)c1ccccc1 [ezatiostat] (10 µM)
morphology score [1]: 0.202
SARS-CoV-2 infection rate [2]: 78.5% (inactive)

N#Cc1c(N)nc(SCc2csc(-c3ccc(Cl)cc3)n2)c(C#N)c1-c1ccc(OCCO)cc1 [capadenoson] (10 µM)
morphology score [1]: -0.145
SARS-CoV-2 infection rate [2]: 115% (inactive)

Cc1nc2ccc(-n3ncc(C(=O)c4cc5ccccc5[nH]4)c3N)cc2[nH]1 (0.833333 µM)
morphology score [1]: 0.131
SARS-CoV-2 infection rate [2]: 101% (inactive)

Cc1nc(Nc2cnn(C3CCNCC3)c2)nc2c1N(C)C(=O)c1cc3ccccc3cc1N2C (0.833333 µM)
morphology score [1]: 0.143
SARS-CoV-2 infection rate [2]: 104% (inactive)

CC[C@H](/C=C/[C@@H](C)[C@H]1CC[C@H]2[C@@H]3CC=C4C[C@@H](O)CC[C@]4(C)[C@H]3CC[C@]12C)C(C)C [Stigmasterol (Stigmasterin)] (10 µM)
morphology score [1]: 0.0238
SARS-CoV-2 infection rate [2]: 116% (inactive)

CN(C)c1ccccc1CN1CCCN(Cc2ccccc2N(C)C)C1c1ccncc1 (10 µM)
morphology score [1]: 0.576
SARS-CoV-2 infection rate [2]: 42% (active)

Nc1ccn([C@@H]2O[C@H](CO)[C@@H](O)C2(F)F)c(=O)n1 [gemcitabine] (0.833333 µM)
morphology score [1]: -0.00574
SARS-CoV-2 infection rate [2]: 114% (inactive)

CCOC(=O)CC(=O)N1CCSC1COc1ccccc1OC (stereo unspecified) [moguisteine] (10 µM)
morphology score [1]: 0.165
SARS-CoV-2 infection rate [2]: 99.5% (inactive)

CC[C@@H]1C(=O)N(C)c2cnc(Nc3ccc(C(=O)NC4CCN(C)CC4)cc3OC)nc2N1C1CCCC1 (10 µM)
morphology score [1]: -0.305
SARS-CoV-2 infection rate [2]: 104% (inactive)

O=c1nc2ccccc2c2n1CC(CN1CCN(c3ccccc3)CC1)N2 (stereo unspecified) (10 µM)
morphology score [1]: 0.221
SARS-CoV-2 infection rate [2]: 93% (inactive)

C/C(=C\C(=O)OCCCCCCCCC(=O)O)C[C@@H]1OC[C@H](C[C@@H]2O[C@H]2[C@@H](C)[C@H](C)O)[C@@H](O)[C@H]1O [mupirocin] (10 µM)
morphology score [1]: 0.0465
SARS-CoV-2 infection rate [2]: 110% (inactive)

O=c1cc[nH]c(=S)[nH]1 [2-thiouracil] (10 µM)
morphology score [1]: 0.0168
SARS-CoV-2 infection rate [2]: 108% (inactive)

Cc1cc2sc(NC(=O)Cc3ccccc3)nc2cc1Cl (10 µM)
morphology score [1]: 0.407
SARS-CoV-2 infection rate [2]: 76.5% (inactive)

CCC(=O)O[C@]1(C(=O)COC(C)=O)CC[C@H]2[C@@H]3C[C@H](C)C4=CC(=O)C=C[C@]4(C)[C@H]3[C@@H](O)C[C@@]21C [methylprednisolone-aceponate] (10 µM)
morphology score [1]: 0.0786
SARS-CoV-2 infection rate [2]: 108% (inactive)

CC[C@H](C)[C@H](NC(=O)[C@H](Cc1ccc(O)cc1)NC(=O)[C@@H](NC(=O)[C@H](CCCNC(=N)N)NC(=O)[C@@H](N)CC(=O)O)C(C)C)C(=O)N[C@@H](Cc1c[nH]cn1)C(=O)N1CCC[C@H]1C(=O)O (10 µM)
morphology score [1]: 0.109
SARS-CoV-2 infection rate [2]: 104% (inactive)

Nc1ccc(C(=O)Nc2cccc(-c3nc(N4CCOCC4)c4oc5ncccc5c4n3)c2)cn1 (10 µM)
morphology score [1]: 0.168
SARS-CoV-2 infection rate [2]: 94.5% (inactive)

N[C@H](CO)C(=O)O [D-serine] (10 µM)
morphology score [1]: 0.0301
SARS-CoV-2 infection rate [2]: 104% (inactive)

Sc1nc2ccccc2s1 [benzo[d]thiazole-2(3H)-thione] (10 µM)
morphology score [1]: 0.0522
SARS-CoV-2 infection rate [2]: 104% (inactive)

O=C1NC(=O)C(c2ccccc2)(c2ccccc2)N1 [phenytoin] (10 µM)
morphology score [1]: 0.168
SARS-CoV-2 infection rate [2]: 97% (inactive)

O=C(CCN1CCN(C(=O)OCc2cc(Cl)cc(Cl)c2)CC1)c1ccc2[nH]c(=O)oc2c1 (10 µM)
morphology score [1]: 0.127
SARS-CoV-2 infection rate [2]: 99.5% (inactive)

C=C1/C(=C\C=C2/CCC[C@]3(C)[C@@H]([C@H](C)/C=C/C=C/C(O)(CC)CC)CC[C@@H]23)C[C@@H](O)C[C@@H]1O [seocalcitol] (10 µM)
morphology score [1]: -0.0779
SARS-CoV-2 infection rate [2]: 110% (inactive)

Nc1ncnc2c1c(-c1ccc(Cl)cc1)nn2-c1cccc(-c2cnnn2Cc2cccc(-c3ccccc3)c2)c1 (10 µM)
morphology score [1]: -0.00803
SARS-CoV-2 infection rate [2]: 104% (inactive)

CC(=O)Nc1nc2c(Oc3cc(-c4ccc(C(F)(F)F)cc4)ncn3)cccc2s1 (10 µM)
morphology score [1]: 0.163
SARS-CoV-2 infection rate [2]: 108% (inactive)

CC(O)Cn1cnc2c1c(=O)n(C)c(=O)n2C (stereo unspecified) [Proxyphylline] (10 µM)
morphology score [1]: 0.074
SARS-CoV-2 infection rate [2]: 97% (inactive)

CCOC(=O)Nc1ccc(NCc2ccc(F)cc2)cc1N [Retigabine] (10 µM)
morphology score [1]: 0.067
SARS-CoV-2 infection rate [2]: 106% (inactive)

O=C(NS(=O)(=O)c1ccc(Br)s1)c1ccc(Cl)cc1Cl [tasisulam] (10 µM)
morphology score [1]: 0.161
SARS-CoV-2 infection rate [2]: 109% (inactive)

CCC(C)(CN(C)C)OC(=O)c1ccccc1 (stereo unspecified) [amyleine] (10 µM)
morphology score [1]: -0.104
SARS-CoV-2 infection rate [2]: 120% (inactive)

CC(CNC(=O)c1cccnc1)NC(=O)c1cccnc1 (stereo unspecified) [nicaraven] (10 µM)
morphology score [1]: -0.02
SARS-CoV-2 infection rate [2]: 114% (inactive)

CS(=O)(=O)Oc1ccc2c(NC(N)=O)c(C(=O)c3ccc(Cl)cc3Cl)oc2c1 [lirimilast] (10 µM)
morphology score [1]: 0.204
SARS-CoV-2 infection rate [2]: 101% (inactive)

O=C(NC[C@H](O)CN1CCc2ccccc2C1)c1cc(NC2COC2)ncn1 (10 µM)
morphology score [1]: -0.0443
SARS-CoV-2 infection rate [2]: 100% (inactive)

O=P(O)(O)C(O)(Cc1cnc2ccccn12)P(=O)(O)O [minodronic-acid] (10 µM)
morphology score [1]: -0.0261
SARS-CoV-2 infection rate [2]: 108% (inactive)

COc1cc(C(=O)NC2CCN(C)CC2)c(F)cc1Nc1ncc2c(n1)N(C1CCCC1)CC(F)(F)C(=O)N2C (0.833333 µM)
morphology score [1]: -0.193
SARS-CoV-2 infection rate [2]: 100% (inactive)

Cc1ncc([N+](=O)[O-])n1CC(C)O (stereo unspecified) [secnidazole] (10 µM)
morphology score [1]: 0.17
SARS-CoV-2 infection rate [2]: 99% (inactive)

Oc1cccc(Nc2ccc(Nc3cccc(O)c3)nn2)c1 [beta-amyloid-synthesis-inhibitor] (10 µM)
morphology score [1]: 0.0822
SARS-CoV-2 infection rate [2]: 104% (inactive)

CC(=O)N(CC(C)C(=O)O)c1c(I)cc(I)c(N)c1I (stereo unspecified) [iocetamic-acid] (10 µM)
morphology score [1]: 0.0591
SARS-CoV-2 infection rate [2]: 97% (inactive)

N[C@H](Cc1cc(I)c(Oc2ccc(O)c(I)c2)c(I)c1)C(=O)O [liothyronine-(isomer)] (10 µM)
morphology score [1]: 0.127
SARS-CoV-2 infection rate [2]: 106% (inactive)

NS(=O)(=O)c1cccc2c1c([N+](=O)[O-])cc1nc(O)c(O)nc12 (10 µM)
morphology score [1]: -0.0523
SARS-CoV-2 infection rate [2]: 104% (inactive)

CCC(C)C(C(=O)OCC[N+](C)(CC)CC)c1ccccc1 (stereo unspecified) [valethamate] (10 µM)
morphology score [1]: 0.0952
SARS-CoV-2 infection rate [2]: 95% (inactive)

CC(=C(CCO)SSCC1CCCO1)N(C=O)Cc1cnc(C)nc1N (stereo in doubt) [fursultiamine] (10 µM)
morphology score [1]: 0.0723
SARS-CoV-2 infection rate [2]: 110% (inactive)

CS(=O)(=O)c1ccc([C@@H](CC2CCCC2)C(=O)Nc2nccs2)cc1 (10 µM)
morphology score [1]: 0.0357
SARS-CoV-2 infection rate [2]: 104% (inactive)

O=C(Nc1nc(-c2cc(Cl)cs2)c(N2CCN(C3CCCCC3)CC2)s1)c1cnc(N2CCC(C(=O)O)CC2)c(Cl)c1 [avatrombopag] (10 µM)
morphology score [1]: 0.0997
SARS-CoV-2 infection rate [2]: 100% (inactive)
